# Experimental data as given in PubChem BioAssay AID624296 (National Center for Advancing Translational Sciences (NCATS), 2012).
# Among all 350,000 compounds or so, about 9,900 (2.8%) were called active. Entries that show only a call come without a potency. Another 15% or so got no clear call; they are omitted. Calls follow the shape of the dose curve; as a rule, active = well fitted activation curve with a large enough effect; inconclusive = small, poorly fitted or top-dose-only effect; inactive = no such curve, though single readings can be large or run the other way. For the sample, actives were picked, then their nearest neighbours and some compounds at random.
# Test: A quantitative high throughput screen for small molecules that induce DNA re-replication in MCF 10a normal breast cells. Also: nearly all actives have a fitted effect of over 50% in size.
# Settings: MCF 10A DNA re-replication, Hoechst nuclear intensity, 48 h; series mostly up to 46.1 µM
# Excerpt: H Molecular Libraries Probe Production Network [MLPCN]
# NIH Chemical Genomics Center [NCGC]
# Assay Provider: Melvin DePamphilis, NICHD, NIH
# Eukaryotic cells normally restrict genome duplication to once per cell division. When this process is aberrant, DNA re-replication occurs when cells reinitiate DNA replication before the first round of replication is complete. DNA re-replication induces the DNA damage response, arrests cell proliferation, and triggers apoptosis. The cell cycle components cyclin A, Cdt-1, Cdc6 and geminin are critical regulators of this process and their misregulation results in DNA re-replication in normal and cancer cells. To identify compounds that induce re-replication in normal cells, an image-based assay was used to measure DNA content of nuclei, as detected by the fluorescent DNA binding dye, Hoechst. Cell nuclei were imaged by a fluorescence scanning plate imager and compounds that induce DNA re-replication were identified by the increase of nuclei with elevated fluorescence intensity
# For screening, 250 cells in 5 uL/well were dispensed into black clear 1536-well plates (Aurora) using a solenoid-based dispenser. Following transfer of 23 nL compound or DMSO vehicle by a pin tool, the plates were incubated 48 hr at 37 C and 5% CO2. After addition of 1 uL/well Hoescht stain, the plates were incubated 40 min at 37 C, 5% CO2 and total intensity of fluorescent objects (nuclei) were enumerated by an Acumen Explorer Ex3 (TTP LabTech) fluorescence scanning plate imager (405 nm excitation, 500-530 nm emission).
# Keywords: NIH Roadmap, MLPCN, MLI, MLSMR, qHTS, NCGC, DNA replication, cancer
# Potency is read from the fitted curve at half-maximal effect.
row,Structure (SMILES),Potency
1,Cc1cc(C)c2c(=O)[nH]c(SCC(=O)Nc3ccc(Br)cc3)nc2n1,11.6 µM (active)
2,Cc1cccc(NC(=S)N2CCCC(c3nc4ccccc4[nH]3)C2)c1 (configuration not stated),1.03 µM (active)
3,COc1cc(SC)ccc1C(=O)NNC(=O)C1COc2ccccc2O1 (configuration not stated),inactive
4,Cc1cccc(-c2oc3ccc(-c4ccc5c(c4)OCO5)cc3c2C#Cc2cncn2C)c1,inactive
5,Cc1ccc(C(=O)OCC(=O)NCc2cc(C)c(O)c(C)c2)cc1S(=O)(=O)N1CCCCC1,inactive
6,CCC(=O)Nc1ccc2nc(C)n(Cc3ccccc3Cl)c(=O)c2c1,inactive
7,COCCN(C(=O)C(C)N1C(=O)c2ccccc2C1=O)c1c(N)n(CC(C)C)c(=O)[nH]c1=O (configuration not stated),inactive
8,CC(C)Cn1c(SCC(=O)Nc2ccc(Cl)cc2F)nc(O)cc1=O,inactive
9,Cc1ccc(S(=O)(=O)N2CCN(C(=O)COC(=O)CNC(=O)c3ccc(C(C)(C)C)cc3)CC2)c(C)c1,inactive
10,COc1cccc(CC2(CO)CCN(Cc3cnc(-c4cccc(C)c4)nc3)CC2)c1,inactive
11,CCOCCn1[nH]c2ccccc2c1=O,inactive
12,CCC(C)C1(C2CCCC2)NC(=O)NC1=O (configuration not stated),inactive
13,Cc1cc(NC(C)C)n2c(nc3ccccc32)c1C#N,inactive
14,COc1ccc(-c2nc3c(s2)CCc2onc(-c4ccc(OC)cc4)c2-3)cc1,4.11 µM (active)
15,CCN(c1ccccc1)S(=O)(=O)c1cc(C(=O)NCc2ccccn2)ccc1C,inactive
16,COC(=O)[C@]1(Cc2ccccc2)N[C@H](CN(C)S(=O)(=O)c2ccc(OC(F)(F)F)cc2)[C@@H]2C(=O)N(Cc3ccccc3)C(=O)[C@@H]21,inactive
17,O=C(NCC1(N2CCCCC2)CCCCC1)c1cccc(S(=O)(=O)Nc2ccccc2Cl)c1,inactive
18,Cc1c(CCC(=O)O)c(=O)oc2cc3occ(-c4ccccc4)c3cc12,inactive
19,Cc1nnc(N/N=C/c2ccccn2)[nH]c1=O,2.59 µM (active)
20,CC1CCN(C(=O)c2cc3nc(C4CC4)cc(C(F)(F)F)n3n2)CC1,inactive
21,Cc1ccc(NC(=O)c2cccc(S(=O)(=O)N3CCCc4ccccc43)c2)nc1,inactive
22,CCN(CC)c1ccc(NC(=O)c2ccc(=O)[nH]c2)cc1S(=O)(=O)Nc1ccc(OC)cc1,inactive
23,Cc1cc(NC(=O)CSc2nc3ccccc3n2CC(C)C)no1,inactive
24,COCCCNC(=O)/C=C/c1ccc(OCc2c(F)cccc2Cl)cc1,inactive
25,CN(C)c1ccc(/C=N/N(Cc2ccccc2)c2ccccc2)cc1,inactive

row,Structure (SMILES),Potency
1,NC(=O)c1cc(-c2cccnc2)nc2ccc(Br)cc12,inactive
2,CN(C)S(=O)(=O)c1cccc(-c2nn(-c3ccccc3)cc2/C=C2\SC(=S)N(CC(=O)O)C2=O)c1,inactive
3,COc1ccccc1C(=O)NCC(=O)NCCSc1ccc(Br)cc1,inactive
4,C=CC[C@@H](CC(=O)N[C@H](CO)Cc1ccccc1)C(=O)N[C@@H](COC(=O)[C@@H](CC=C)Cc1ccc(F)cc1)Cc1c[nH]c2ccccc12,inactive
5,Cc1ccccc1-c1cc(C(=O)NCC2CC2)n(CC2CC(c3cccnc3)=NO2)n1 (configuration not stated),inactive
6,CCOC(=O)N1CCN(C(=O)c2ccc(S(=O)(=O)Nc3cccc(C(F)(F)F)c3)cc2)CC1,inactive
7,Cc1cccc(N2O[C@H]3C=CC2CCCC3)n1,inactive
8,O=C1c2ccccc2C(=O)C1c1ccccc1F,inactive
9,Cc1ccc(Nc2nnc(SC(C)C(=O)NC3CC3)s2)cc1 (configuration not stated),inactive
10,Cc1cccc(Nc2nnc(SCC(=O)c3c(N)n(C4CC4)c(=O)[nH]c3=O)s2)c1C,inactive
11,CCNc1nc(-c2cc3ccccc3o2)cs1,inactive
12,Nc1ccc2c(c1)C(=Cc1cccnc1)c1ccccc1-2,inactive
13,Cc1ccnc(SCC(=O)Nc2cccc(S(=O)(=O)N3CCOCC3)c2)n1,inactive
14,CCN(CC(=O)Nc1ccccc1OC)C(=O)CC1CC2CCC1C2 (configuration not stated),inactive
15,C/C(=N/OC(=O)c1c(-c2c(F)cccc2Cl)noc1C)c1cnccn1,inactive
16,CN(C)/C=C/C(=O)c1ccccc1F,inactive
17,CCN1CCC2(CC1)N=C(c1ccc(F)cc1)C(=S)N2C(=O)c1ccc(C)cc1,13 µM (active)
18,COc1ccc(NC(=O)[C@H](NC(=O)[C@@H]2Cc3ccccc3CN2)c2ccccc2)cc1,inactive
19,CCN(C(=O)COC(=O)CCOc1cccc(C)c1)c1c(N)n(Cc2ccccc2)c(=O)[nH]c1=O,inactive
20,Cc1cccc(NS(=O)(=O)c2ccc(C)c(C(=O)NCC(c3ccccc3)N(C)C)c2)c1 (configuration not stated),inactive
21,O=C(COC(=O)Cn1[nH]c(=O)c2ccccc2c1=O)Nc1ncc(Cl)cc1Cl,inactive
22,COc1ccc(-c2cc(C(=O)N(C)Cc3ccccc3)c3ccccc3n2)cc1,3.66 µM (active)
23,C#Cc1ccc([C@@H]2C=C(C(=O)O)O[C@H](OCCCCO)C2)cc1,inactive
24,c1ccc(CCc2ccccn2)cc1,inactive
25,CC(=O)Nc1ccc(-c2cn3cccnc3n2)cc1,inactive

row,Structure (SMILES),Potency
1,CCOc1cc(CN2CCCC(CO)(Cc3ccc(F)cc3F)C2)ccc1OC (configuration not stated),3.66 µM (active)
2,CC(Sc1nnc(C2CC2)n1C1CC1)C(=O)Nc1ccc(C(N)=O)cc1 (configuration not stated),inactive
3,O=C(CSc1nc2ccccc2c(=O)n1Cc1ccc(F)cc1)NCC1CCCO1 (configuration not stated),inactive
4,COc1ccc(-c2csc(N3CCN(Cc4ccc5c(c4)OCO5)CC3)n2)cc1,inactive
5,O=c1c2ccccc2[nH]c(=S)n1CCN1CCC(=C(c2ccc(F)cc2)c2ccc(F)cc2)CC1,18.4 µM (active)
6,C[C@@H]1ON(C)[C@H]2C[C@H]3c4cc(N5CCN(C)CC5)ccc4CCN3C(=O)[C@@H]12,inactive
7,CCN(CC)CCCNC(=O)c1ccc2c(=O)n(Cc3ccc4c(c3)OCO4)c(=S)[nH]c2c1,23.1 µM (active)
8,CCc1[nH]nc(C(=O)N2CCCC(CO)(Cc3ccc(F)cc3F)C2)c1C (configuration not stated),inactive
9,O=C(COC(=O)c1ccc(F)cc1)Nc1ccc2c(c1)OCO2,inactive
10,COc1ccc(Nc2ccc3ccccc3c2)cc1,23.1 µM (active)
11,CCCC(=O)NC(=S)Nc1ccc(CN2CCOCC2)cc1,0.651 µM (active)
12,COc1ccccc1NC(=O)N(O)C1(C#N)CCCCC1,inactive
13,CC(=O)Nc1ccc(NC(=O)C(NS(=O)(=O)c2ccc3c(c2)OCCO3)C(C)C)cc1 (configuration not stated),inactive
14,N#Cc1c(/N=C/N2CCCC2)oc(-c2ccccc2)c1-c1ccccc1,9.2 µM (active)
15,CCOC(=O)c1sc(=NC(=O)c2ccc(Br)cc2)n(C)c1C,inactive
16,CCCCCOc1ccc(/C=C/C(=O)NCCc2nc3ccccc3[nH]2)cc1OC,20.6 µM (active)
17,COc1ccc(Cl)cc1NC(=O)CN1CCN(C(=O)N2CCOCC2)CC1,inactive
18,CCOc1ccc(S(=O)(=O)NCC2CCCO2)cc1 (configuration not stated),inactive
19,Cc1ccc2nc3c(cc(C(=O)NCCc4ccccc4)c(=N)n3CC3CCCO3)c(=O)n2c1 (configuration not stated),6.51 µM (active)
20,O=C(NCCc1ccccc1)c1c[nH]c2ccc(F)cc2c1=O,inactive
21,CCn1c(=O)cc(OCC(=O)NCCCN2CCN(c3cccc(Cl)c3)CC2)c2ccccc21,inactive
22,O=C1c2cccc3cc(Br)cc(c23)C(=O)N1Nc1ccccc1,inactive
23,O=c1[nH]c(NCCO)nnc1Cc1ccc(Cl)cc1,inactive
24,O=C(NCc1ccccc1)C(=O)NCC1OCCN1S(=O)(=O)c1ccc(Br)cc1 (configuration not stated),inactive
25,Cc1cccc(CC2(O)C(=O)Nc3ccccc32)n1 (configuration not stated),inactive

row,Structure (SMILES),Potency
1,Nn1c(SCC(=O)Nc2ccc3c(c2)CCC3)nnc1C1CC1,inactive
2,O=C(CC1SC(N2CCOCC2)=NC1=O)Nc1ccccc1F (configuration not stated),inactive
3,O=C(N/N=C/c1ccccn1)c1cccnc1,inactive
4,CCn1ccnc1CN(C)C(=O)c1cc(COc2ccc(Cl)cc2OC)on1,inactive
5,COc1ccccc1C(=O)CSc1cccc[n+]1[O-],inactive
6,CCOc1ccccc1C1C(C(=O)OC)=CN(C)C=C1C(=O)OC,14.6 µM (active)
7,O=C(c1cc(=O)c2ccccc2o1)N1CCN(c2ccccc2)CC1,inactive
8,Cc1noc(C)c1NC(=O)Nc1ccc2c(c1)C(=O)N([C@H](C)CO)C[C@H](C)[C@@H](CN(C)C(=O)Nc1ccccc1)O2,inactive
9,CCN(CC(=O)Nc1ccc(OC)cc1)C(=O)CSCc1ccc(C)cc1,inactive
10,Cc1ccc(F)cc1NC(=O)CSCc1c(C)noc1C,inactive
11,CC(C)c1ccc(C=NNc2ccc([N+](=O)[O-])cn2)cc1,6.51 µM (active)
12,Cc1occc1-c1nnc(SCC(=O)NC2(C#N)CCCC2)n1C,inactive
13,O=C(N/N=C\c1cc2c(cc1Cl)OCO2)c1ccc(Br)s1,5.8 µM (active)
14,Nc1ccc2[nH]c(=S)sc2c1,inactive
15,CCOc1cc(N2CCOCC2)c(OCC)cc1NC(=O)COc1cccc2cccnc12,15.8 µM (active)
16,O=C(NCc1cccnc1)c1cn(-c2ccccc2)nc1-c1cccs1,inactive
17,CC(=O)n1cc([C@@H]2C=C(C(=O)N3CCN(Cc4ccc5c(c4)OCO5)CC3)O[C@H](OCc3ccc(CO)cc3)C2)c2ccccc21,13 µM (active)
18,CC(C)(O)C(=O)NN(C(=O)c1ccccc1)c1cccc(Br)c1,inactive
19,Cc1cc(NC(=O)CSc2ncc(C(F)(F)F)cc2Cl)no1,inactive
20,O=C1OCC2=C1C(c1ccc(Cl)cc1)c1cc3c(cc1O2)OCO3 (configuration not stated),inactive
21,Cc1ccc(NS(=O)(=O)c2ccc(C)c(NC(=O)COc3ccc4ccccc4c3)c2)c(C)c1,inactive
22,CN[C@H](C(=O)NC[C@H]1O[C@@H](n2cnc3c(N)ncnc32)[C@H](O)[C@@H]1O)[C@@H](C)OCc1ccccc1,inactive
